In this test the test system is Fibrinogen (Alexa647-labelled). The experiment in a line: Alexa647-fibrinogen binding to printed small molecules – biochemical, small-molecule microarray, 635/667 nm fluorescence, artefact control for SMM control-protein annotation, profiling panel (AID 1131).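 Further: z-score merges 667 nm fluorescence with per-spot signal-to-noise over triplicate slides.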 Conditions: fibrinogen-A647 binding fluorescence, higher = more signal.
As to `CSCC[C@@H]1NC(=O)CC=C[C@@H](C)COC(=O)[C@H](C)COC1=O`, the composite z-score was -3.03.

Consider `CC1(C)O[C@H]2O[C@H]([C@H](O)CON=C3[C@H]4CCn5c(=O)n(-c6ccccc6)c(=O)n5[C@H]4[C@H](O)[C@@H]4O[C@H]34)[C@H](O)[C@H]2O1`, for which the composite z-score stood at 0.0946.

`COc1cccc([C@H]2Oc3ccc(OC)cc3C(=NO[C@@H](C)c3cc(-c4c(C)cc(C)cc4C)no3)[C@@H]2O)c1` came in with a composite z-score of -1.51. `CC(=O)OC[C@H]1O[C@H](C#CCCc2ccccc2)C=C[C@@H]1OC(C)=O` gave a composite z-score of 0.884. As for `CC(C)=CCCC(C)=CCON=C1C[C@@H](O)[C@@H](O)[C@@H]2[C@@H]3C(=O)N(C4CCCCC4)C(=O)[C@@H]3CC[C@H]12`, the figure is 0.573. As for `COC(=O)[C@H](C)NC(=O)CCC1CC(OC(=O)NCc2ccc3c(c2)OCO3)CC2(CCCC(COC(=O)NCCc3ccc(Cl)cc3)O2)O1` (stereo partly specified), the figure is 0.275.

As to `COC(=O)[C@H](C)NC(=O)CCC1CC(OC(=O)NCCc2ccc(F)cc2)CC2(CCCC(COC(=O)NCC3CCCCC3)O2)O1` (stereo partly specified), the composite z-score is 0.86.

On to `CCN1C(=O)[C@H]2[C@H]3[C@H](O)[C@H](O)CC(=NO[C@H](C)c4cn([C@H](CO)Cc5ccccc5)nn4)[C@@H]3CC[C@H]2C1=O`, for which the composite z-score is 0.932.

The compound `CCN1C(C)=C(C(=O)OC)[C@@H](c2ccccc2)N2C(=O)[C@](O)(C(=O)OC)CC(C(C)=O)=C12` registered a composite z-score of 0.123.

Compound `C=CC[C@@H]1C=C[C@H](ON=C(C)CCN2CCCCc3nc(C)c(C)cc32)[C@@H](CO)O1` showed a composite z-score of 0.635. As for `CC(C)=NOC(C)CN1CCCCc2nc(C)c(C)cc21` (stereo unspecified), the figure is 0.755.

Values taken from PubChem BioAssay.
